Source: PubChem BioAssay
HCV inh = HCV inhibition. Huh7.5.1 HCVcc-Cre infection, luciferase reporter, 44 h. Potency, µM (doses to about 41.8 µM), inactives show at the top dose activity change, negative = inhibition, usual class: inhibitors. AID 651820. 3.4% of 340,000 active; active means well fitted inhibition curve with a large enough effect; inconclusive means small, poorly fitted or top-dose-only effect, or another doubt; inactive means no such curve, though single readings can be large or run the other way; further: potency means the concentration at half of the fitted maximal effect
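Reporter virus HCVcc-Cre (~0.5 moi) infects cells exposed to compound; seeding density 1,000 cells/well with 4 h settling beforehand. Luminescence, 15 sec read, taken 44 h post-infection following a 15 min RT substrate incubation.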
Vaccinia mCherry = vaccinia inhibition (mCherry reporter); 0.63% of 310,000 active; Potency, µM (series often up to 36.5 µM), without a hit: at the highest dose activity change, negative = inhibition, most hits filed as inhibitors; AID 720579; Vaccinia virus mCherry reporter infection, fluorescence; calls by dose curve; tested in A549 cells; further: potency means the concentration at half of the fitted maximal effect; nearly all actives have a fitted effect of over 35% in size
FMDV inh = foot and mouth disease virus antiviral activity | 1.2% of 410,000 active | Potency, µM (highest dose often 57.9 µM), inactives show at the top dose activity change, negative = inhibition, usual class: inhibitors | FMDV antiviral cell-based qHTS | AID 1159524; calls by dose curve; tested in HEK293T cells; further: read-out not given here; potency means the concentration at half of the fitted maximal effect; nearly all actives have a fitted effect of over 45% in size
HCMV antiviral = inhibitors of human cytomegalovirus. activity change, negative = inhibition, % at 57.5 µM. HFF cells, HCMV-luciferase reporter, 72 h; stronger effect = lower value. 4.5% of 410,000 active; in the data active means activity change below about -60%; inconclusive means no clear call, values can overlap the other calls; inactive means above about -39%
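Two-dose cell screen: HFF monolayers treated with compounds and infected with luciferase-expressing HCMV at 1 PFU/cell, 72 h at 37C, then lysed for luciferase measurement.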
VACV Venus inh = inhibitors of vaccinia virus (Venus reporter); 0.46% of 330,000 active; AID 720580; Vaccinia virus Venus reporter expression, fluorescence; Potency, µM (highest dose often 36.5 µM), without a hit: at the top dose activity change, negative = inhibition, hits mostly inhibitors; calls by dose curve; tested in A549 cells; further: potency means the concentration at half of the fitted maximal effect; nearly all actives have a fitted effect of over 30% in size
* marks the source's active call; other numbers are inactive results; i = inactive; ? = inconclusive; . = not tested or not shown; ! = not active in a repeat; [ ] = remark or other dose. A selection: hits, their analogues and other compounds. The true share with any hit is near 7.3%. On the % scale 0 is the no-effect control and ±100 the full control effect.

SMILES | HCV inh | Vaccinia mCherry | FMDV inh | HCMV antiviral | VACV Venus inh
Cc1nnc2c(SC(C)C)nc3ccccc3n12 | ? | . | -1% | -82* | .
COc1ccccc1C(=O)NNC(=O)c1ccc(C)cc1 | 16% | -14% | 47% | 68 | -9%
Cc1ccc(N=C2N=C(N)c3ccccc32)cc1C | ? | . | -6% | -63* | .
O=C1C=C(c2cccc3c2Oc2ccccc2S3)C[C@@H](c2ccc3c(c2)OCO3)C1 | . | . | . | -4 | .
Cc1csc(NC(=O)c2ccc(Cn3nc(C)c(Br)c3C)o2)n1 | 10µM* | ? | 22µM* | -16 | ?
COc1cccc(N(C(=O)Cn2nnc(-c3ccc(C)cc3)n2)C(C(=O)NC(C)(C)C)c2c[nH]c3ccccc23)c1 (configuration not stated) | ? | . | 12% | -66* | .
CCCCCCC(O)(c1ccccc1)C(CN1CCOCC1)c1ccccc1 (configuration not stated) | ? | . | ? | -76* | .
COc1ccc2nc(C)cc(SCC(=O)N/N=C/c3cccc4ccccc34)c2c1 | 10µM* | . | -20% | -68* | .
CC(C)CCNC(=O)c1ccc(-n2cnc3cccnc32)cc1 | -15% | . | 28% | ? | .
COc1ccc(C2/C=C\CN(C(=O)CC(C)(C)C)CC(=O)N2Cc2ccc(F)cc2)cc1 (configuration not stated) | 5µM* | -15% | 23% | 1 | -10%
O=C(Nc1cccc(C(F)(F)F)c1)N1CCC(c2nc(-c3ccc(F)cc3)no2)CC1 | 11µM* | ? | ? | ? | ?
COC(=O)C1CCN(Cc2ccc3c(c2)CN(C(=O)c2cc(C)on2)CCO3)CC1 | . | -17% | -2% | . | -9%
CCc1cc(C(=O)OC)c(NC(=O)CSc2nccn2C)s1 | 10µM* | -14% | 0% | -1 | -27%
Cc1ncc2c(c1CNC(=O)c1ccccc1F)CCN(C(=O)c1ccccc1-n1cccn1)C2 | . | -13% | -14% | . | -3%
COc1ccc2c(c1)[C@@H](NC(=O)OCc1ccccc1)[C@H](C)[C@@H](c1ccccc1)N2Cc1ccccn1 | . | . | . | -27 | .
Cc1ccc(C(=O)OCC(=O)Nc2nc(-c3ccccc3)cs2)cc1NC(=O)c1ccco1 | 11µM* | ? | 25µM* | -26 | ?
C/C(=N\NC(=O)c1cc2ccccc2cc1O)c1ccc2c(c1)OCO2 | -3% | i | -28% | 13 | -5%
CCC(C)NC(=O)c1c(N)n(/N=C/c2cccnc2)c2nc3ccccc3nc12 (configuration not stated) | 14µM* | . | 12% | -2 | .
COc1ccc(C2=C(C)C(N3CCC(C(=O)NCc4ccco4)CC3)=NS2(=O)=O)cc1 | . | -21% | -10% | -4 | -17%
COc1cccc(C(C)NC(=O)c2c(F)cccc2Cl)c1 (configuration not stated) | 32% | i | 1% | 21 | -2%
O=C(Nc1cc(Cl)cc(Cl)c1)c1ccc(F)c(S(=O)(=O)N2CCCCCC2)c1 | . | -13% | ? | 41 | -14%
O=C(c1n[nH]c2c1CCCC2)N1CCOc2ccc(C(O)C3CCCCC3)cc2C1 (configuration not stated) | . | -3% | -12% | . | -2%
CC(=O)Nc1ccc(S(=O)(=O)N(CC(=O)O)Cc2ccccc2)cc1 | 8% | 53%[1.46 µM] | -22% | -39 | -8%
Cc1ccccc1C(=O)Nc1ccccc1N1CCN(C(=O)c2ccccc2)CC1 | -15% | -14% | -17% | -73* | -8%
CC(=O)N1c2ccc(S(=O)(=O)N3CCC(C(=O)NCc4ccc(C)cc4)CC3)cc2CC1C (configuration not stated) | ? | i | -4% | ? | -16%
SMILES | HCV inh | Vaccinia mCherry | FMDV inh | HCMV antiviral | VACV Venus inh
COc1ccc(-c2cn[nH]c2-c2ccc(O)cc2O)cc1 | -10% | . | ? | -88* | .
CCc1ccc2oc(C(=O)NCc3ccncc3)c(C)c2c1 | 11µM* | . | -10% | ? | .
CC1=C(C(=O)Nc2ccccc2)C(c2ccc(Cl)cc2)n2c(s/c(=C/c3cccc(OCC(=O)O)c3)c2=O)=N1 (configuration not stated) | 2% | -1% | 16% | -68* | -9%
c1ccc(CC[n+]2ccncc2)cc1 | . | i | . | . | -13%
CCCc1nc2c(C)cc(Br)cn2c1Cc1ccccc1OC | . | . | . | 16 | .
COc1ccccc1OCCCn1c(=O)oc2ccc(C)cc21 | -4% | . | 6% | -22 | .
O=C(NCCc1ccccc1)c1ccc(Cn2c(SCc3ccccc3F)nc3cccnc32)cc1 | . | -29% | 8% | ? | -25%
CSc1ncc(Cl)c(C(=O)N(Cc2ccc(C(C)C)cc2)C2CCS(=O)(=O)C2)n1 (configuration not stated) | . | -21% | 30% | -5 | -10%
CCOc1cc(CNc2ccc(O)cc2)cc(Br)c1OCc1ccccc1F | -25% | . | -26% | . | -15%
COC(=O)[C@H](Cc1ccc(O)cc1)NC(=O)Cn1cnc2c(SC)nc(N)nc21 | 46% | -11% | -14% | 3 | 0%
CC1=Nc2cc(C(=O)NC3CCCC3)ccc2Sc2ccc(Br)cc21 | . | ? | -24% | -76* | ?
Cc1cccc(-c2nc3c4ccccc4nc(N4CCN(c5ccccc5F)CC4)n3n2)c1 | . | -1% | 23% | 7 | -8%
CN(C)S(=O)(=O)c1cccc(N=c2scc(-c3ccc4c(c3)NC(=O)CO4)n2CC2CCCO2)c1 (configuration not stated) | ? | . | 28µM* | ? | -20%
O=C(O)CC1NC(=S)N(c2ccccc2)C1=O (configuration not stated) | ? | . | 5% | 4 | .
COc1cc(/C=C/c2c([N+](=O)[O-])c(=O)n(C)c(=O)n2C)cc(OC)c1OC | -9% | -27% | . | -67* | -13%
COc1ccc(CC(NC(C)=O)C(=O)NC2CCN(C(=O)C3CCCCC3)CC2)cc1OC (configuration not stated) | 5% | -9% | -9% | -68* | -1%
Cc1c(CNC2CCCCC2)c(C(=O)O)c(C)n1Cc1ccc(Cl)cc1 | . | 28% | -4% | -5 | -7%
COc1ccc(S(=O)(=O)N2CCOCC2)cc1NC(=O)CSc1nnnn1C1CC1 | -1% | -21% | 7% | -60* | -13%
CN(C(=O)c1ccc(NC(=O)Cc2ccc(NC(=O)C3CCCN(C(=O)CCc4ccccc4)C3)cc2)cc1)C1CC1 (configuration not stated) | 14µM* | ? | ? | -86* | ?
Cc1cc2nc(-c3ccc(OCc4ccc(F)cc4)cc3)cc(C(F)(F)F)n2n1 | . | 0% | -9% | 12 | -8%
